Screening results (PubChem)
STAT3 SMM = binders of human STAT3; P40763; Small molecule microarray, His-STAT3 binding, anti-His fluorescence; calls only; hit rate 0.2% among 17,000; AID 624138;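 active = compounds whose four printed spots each show fluorescence over background unusually high for their array block, chance value under 7%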
mut p53 SMM = binders of human mutant p53. AID 624136. small molecule microarray binding, anti-GST fluorescence. calls only. hit rate 0.4% among 17,000;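 active = compounds whose four printed spots each glow above background more than chance allows, each with a p-value under 7%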
NFkB binder = binders of human NF-kappa-B p105. Small molecule microarray, anti-His fluorescence binding. calls only. hit rate 1.3% among 17,000. P19838;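 active = spot fluorescence over background significantly raised, with a chance value under 7% in all four replicate spots of the compound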;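 note: probe protein is his-tagged human p50 processed subunit at 1 µg/ml; raw spot fluorescence signals with no normalization applied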
c-Myc SMM = binds human c-Myc on microarray; P01106; small molecule microarray, His-c-Myc binding, anti-His fluorescence; calls only; hit rate 1.5% among 17,000; AID 624141;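 active = spot fluorescence over background with P-value below 7% in all four replicate spots, showing protein binding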;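 note: score is binary with 100 for all four spots passing and 0 otherwise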
Target sequence (P01106 whole entry, looked up): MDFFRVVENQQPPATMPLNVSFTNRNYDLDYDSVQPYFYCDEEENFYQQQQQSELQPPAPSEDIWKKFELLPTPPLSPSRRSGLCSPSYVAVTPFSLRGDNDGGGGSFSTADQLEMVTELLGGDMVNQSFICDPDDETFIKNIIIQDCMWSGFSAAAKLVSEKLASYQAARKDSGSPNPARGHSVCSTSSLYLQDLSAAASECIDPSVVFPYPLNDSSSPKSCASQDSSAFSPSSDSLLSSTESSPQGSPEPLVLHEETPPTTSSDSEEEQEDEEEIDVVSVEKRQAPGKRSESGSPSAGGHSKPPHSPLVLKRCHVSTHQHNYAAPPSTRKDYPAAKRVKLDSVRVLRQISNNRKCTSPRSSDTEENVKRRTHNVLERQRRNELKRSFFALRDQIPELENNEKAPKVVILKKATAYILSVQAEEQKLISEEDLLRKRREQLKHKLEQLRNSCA
* = called active by the depositor; i = inactive; + = active, no number. A selection: hits, their analogues and other compounds. The true share with any hit is near 2.5%.

SMILES	STAT3 SMM	mut p53 SMM	NFkB binder	c-Myc SMM
C[C@@H]1CCCCO[C@@H](CN(C)S(C)(=O)=O)[C@@H](C)CN([C@@H](C)CO)C(=O)c2cc(NS(=O)(=O)c3ccccc3)ccc2O1	i	i	i	i
CC(C)(C)NS(=O)(=O)c1ccc(NC(=O)COc2ccc3ccccc3c2Br)cc1	i	i	i	i
Cc1ccc(-c2cc3ccccn3c2C(=O)CSc2nnc(C)s2)cc1	i	i	i	+
CCCN(C)C[C@@H]1OCCCC[C@@H](C)Oc2ccc(NC(=O)Nc3ccc(F)cc3)cc2C(=O)N([C@H](C)CO)C[C@H]1C	i	i	+	i
C[C@@H]1CN([C@H](C)CO)C(=O)c2cc(NC(=O)Nc3ccc4c(c3)OCO4)ccc2O[C@@H]1CN(C)CC1CCCCC1	i	+	i	i
COc1ccc(OC)c(S(=O)(=O)ON2C(=O)c3ccccc3C2=O)c1	i	i	i	+
CNC[C@H]1OCCCC[C@@H](C)Oc2ccc(NC(=O)Nc3ccc4c(c3)OCO4)cc2C(=O)N([C@@H](C)CO)C[C@H]1C	i	i	i	i
CC(C)NC(=O)Nc1cccc2c1O[C@@H](CN(C)CC1CC1)[C@H](C)CN([C@H](C)CO)C2=O	i	i	i	i
CC(C)NC(=O)N(C)C[C@@H]1OCCCC[C@@H](C)Oc2ccc(NC(=O)c3ccncc3)cc2C(=O)N([C@H](C)CO)C[C@@H]1C	i	i	i	i
O=C(Nc1sc2c(c1C(=O)NCc1ccco1)CCC2)c1sc2ccccc2c1Cl	i	i	i	+
Cc1occc1-c1nnc2sc(-c3ccc(-c4ccccc4[N+](=O)[O-])o3)nn12	i	+	i	i
CCOC(=O)c1c(NC(=O)Cn2ccc([N+](=O)[O-])n2)sc(C)c1C	i	i	i	i
C[C@H]1CN([C@@H](C)CO)C(=O)c2cccc(NC(=O)NC3CCCCC3)c2O[C@@H]1CN(C)C(=O)Nc1ccc(F)cc1	i	i	i	i
O=C(O)CCC(=O)Nc1ccc(Br)c2cccnc12	i	i	i	+
CC(C)(C)C(=O)CSc1nnc(-c2ccco2)n1Cc1ccco1	i	i	i	i
C[C@@H]1CN([C@@H](C)CO)C(=O)c2cccc(N(C)C)c2O[C@@H]1CN(C)C(=O)Nc1ccc(C(F)(F)F)cc1	i	i	i	i
CC(C)NC(=O)N(C)C[C@H]1OCCCC[C@H](C)Oc2ccc(NC(=O)c3ccncc3)cc2C(=O)N([C@H](C)CO)C[C@@H]1C	i	i	+	i
CC(C)NCc1ccccc1OCC(N)=O	i	i	i	i
C[C@H](CO)N1C[C@H](C)[C@H](CN(C)C(=O)NC2CCCCC2)Oc2c(NS(=O)(=O)c3cn(C)cn3)cccc2C1=O	i	i	i	i
Cc1ccc(S(=O)(=O)N(C)CC(=O)Nc2ccc(C)cc2C)cc1	i	i	i	i
C[C@H](CO)N1C[C@H](C)[C@@H](CN(C)C(=O)Nc2ccccc2)Oc2ccc(NS(C)(=O)=O)cc2C1=O	i	i	i	i
COc1ccc(CN(C)C[C@@H]2Oc3ccc(NC(=O)Cc4cn(C)c5ccccc45)cc3CC(=O)N([C@H](C)CO)C[C@H]2C)cc1	i	i	i	i
C/C(=C\CCC1(C)C2CCC(C2)C1(C)O)C(=O)O (stereo unspecified)	i	i	i	i
C[C@H](CO)N1C[C@H](C)[C@@H](CN(C)CC2CCCCC2)Oc2ccc(NC(=O)Nc3ccc4c(c3)OCO4)cc2C1=O	i	+	+	+
C=CCn1c(SCC(=O)O)nnc1-c1cccc(C)c1	i	i	i	+
C[C@@H]1CN([C@@H](C)CO)C(=O)c2cc(NC(=O)Nc3ccc(C(F)(F)F)cc3)ccc2O[C@@H](C)CCCCO[C@H]1CN(C)Cc1ccc(C(F)(F)F)cc1	i	i	+	i
C[C@@H]1CCCCO[C@H](CN(C)C(=O)Nc2cccc3ccccc23)[C@@H](C)CN([C@@H](C)CO)C(=O)c2cc(NC(=O)c3ccncc3)ccc2O1	i	i	+	+
